High-throughput results as filed in PubChem BioAssay.
CBFb-RUNX1 inh – blocks binding between human CBF-beta and RUNX1; Q01196+Q13951; AlphaScreen CBFb-His/RUNX1-biotin binding, biochemical; 230,000 tested, under 10 active; Potency, µM (top dose mostly 59.8 µM), inactives show top-dose activity, negative = inhibition, usual class: inhibitors; AID 1477; further: % of control where 0% means no effect
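CBF-beta (His) and RUNX1 (biotin), 30 nM each; 20 min preassociation; + compound, 15 min; + beads 50 ng each (Ni, streptavidin), 90 min; RT; AlphaScreen read.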
GoLoco inh red – RGS12 GoLoco-Gai1 interaction inhibition | 0.44% of 230,000 active | Gai1:RGS12 GoLoco peptide FP, rhodamine, 10 min | Potency, µM (titrated, usually from 61.6 µM), for the others: top-dose activity, negative = inhibition, usual class: inhibitors | P63096; active means well fitted inhibition curve with a large enough effect, not every such curve was filed as active; inactive means no such curve, though single readings can be large or run the other way; further: potency means the concentration at half of the fitted maximal effect; on the % scale 0 is the no-effect control and ±100 the full control effect; nearly all actives have a fitted effect of over 30% in size
Target sequence (P63096 whole entry, looked up): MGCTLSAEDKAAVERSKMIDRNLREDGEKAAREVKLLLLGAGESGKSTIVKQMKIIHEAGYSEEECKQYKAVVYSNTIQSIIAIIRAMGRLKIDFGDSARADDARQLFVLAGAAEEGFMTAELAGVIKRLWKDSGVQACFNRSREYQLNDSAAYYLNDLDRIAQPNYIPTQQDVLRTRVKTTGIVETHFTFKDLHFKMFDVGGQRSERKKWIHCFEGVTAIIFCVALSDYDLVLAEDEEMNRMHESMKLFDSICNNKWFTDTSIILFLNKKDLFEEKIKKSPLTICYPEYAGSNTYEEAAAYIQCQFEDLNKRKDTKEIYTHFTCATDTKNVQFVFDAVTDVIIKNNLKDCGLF
TRb-SRC2 inh – inhibitors of human thyroid hormone receptor beta-SRC2 interaction. P10828. TRbeta-SRC2 peptide binding, fluorescence polarization; receptor liganded with 1 µM T3. Potency, µM (titrated, usually from 106 µM), for the others: top-dose activity change, negative = inhibition, usual class: inhibitors. 0.065% of 280,000 active;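 further: potency means the concentration at half of the fitted maximal effect; plate controls were bound peptide for no effect and peptide without receptor for full effect; nearly all actives have a fitted effect of over 50% in size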
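A fluorescence polarization screen tested compounds at multiple concentrations against complex formation between 0.6 uM TRb ligand-binding domain and 20 nM Texas Red SRC2 peptide, with 1 uM T3 present; readout after 5 hr.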
ERG-DNA inh – blocks human ERG Ets domain binding to DNA | fluorescence polarization, His-ERG Ets domain / labelled DNA | Potency, µM (titrated, usually from 76.9 µM), for inactives: top-dose FP activity, negative = inhibition, hits mostly inhibitors | P11308 | AID 624246 | 0.028% of 370,000 active; active means well fitted inhibition curve with a large enough effect in the polarisation, with a control signal flat; inconclusive means small, poorly fitted or top-dose-only effect, or effect the other way, or a change in a side signal; inactive means no such curve, though single readings can be large or run the other way; the % refers to the polarisation;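 further: polarization taken with two DNA probes labelled with fluorescein and Texas red; potency means the concentration at half of the fitted maximal effect; % of control where 0% means no effect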
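His-tagged ERG Ets domain (1 uM in the protein solution; 300mM KCl, 50mM Tris-HCl, 1mM EDTA, 1mM DTT, pH 7.5) received compound, then a probe mix of 5 nM fluorescein-DNA and 100nM Texas-615-DNA. Fluorescence polarization was read for both dyes.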
TexasRed fluor – Texas Red fluorescence interference in TRb-SRC2 counter-screen; Potency, µM (doses to about 106 µM), for the others: at the top dose fluorescence change, negative = quenching; 0.29% of 280,000 active; AID 1479; TRb/SRC2 Texas Red total fluorescence interference; active means well fitted curve in either direction with a large enough effect; inconclusive means small, poorly fitted or top-dose-only effect; further: potency means the concentration at half of the fitted maximal effect; on the % scale 0 is the no-effect control and ±100 the full control effect
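Human TRβ ligand-binding domain (0.6 uM) and Texas Red SRC2 peptide (20 nM) in Tris buffer with 1 uM T3 and 5% DMSO were incubated with pinned compound for 5 hr at ambient temperature. Total fluorescence was computed as S + 2P (555/632 nm).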
An asterisk follows results filed as active; ? = inconclusive; nt = not tested or not shown; ! = not confirmed by another sample; [ ] = dose if it differs, or a comment. Shown is part of a subset that was picked to be rich in hits. Unless noted, the call rests on the fitted dose curve; in most records, active means well fitted curve in the direction sought with a large enough effect; inconclusive means small, poorly fitted or top-dose-only effect, or another doubt; inactive means no such curve, though single readings can be large; an effect the other way counts as inactive or inconclusive.

SMILES | CBFb-RUNX1 inh | GoLoco inh red | TRb-SRC2 inh | ERG-DNA inh | TexasRed fluor
CCC/C(=N\OCC)C1=C(O)CC(O)(CC(C)S(=O)(=O)CC)CC1=O (centres undefined) | nt | nt | 1%[201 µM] | nt | 4%[201 µM]
CCCc1ccc(-c2ccc(C(=O)Oc3ccc(Br)cc3)cc2)nc1 | nt | nt | -27%[53 µM] | 1% | 0.035µM*[quencher]
COc1ccc2c(c1)Cc1sc(NC(=O)c3ccccc3C)nc1-2 | nt | nt | -12% | -2% | 0.0028µM*[quencher]
O=C(O)c1ccc2c(c1)C(=O)OC2=O | nt | nt | -3%[201 µM] | nt | 0%[201 µM]
COc1ccc(/C=C2\CCCc3c2nc2ccccc2c3C(=O)O)cc1OC | 7% | 25µM* | -4% | nt | 4%
CCCCn1nnnc1SCC(=O)Nc1ccc(N(C)C)cc1 | -8% | 10µM* | 11% | -6% | 0%
Cc1c2ccccc2nc2c(F)c(NCCO)c(F)c(F)c12 | 0% | 20µM* | 5% | -11% | -14%
CCN1C(=NCCCOC(C)C)N[C@@H](CCc2ccccc2)[C@H](C(=O)NCCCOC(C)C)[C@H]1C | nt | nt | nt | 7% | nt
CCCCC/C=C\C/C=C\CCCCCCCC(=O)OC | nt | nt | 5%[201 µM] | nt | 3%[201 µM]
COc1cc(NS(=O)(=O)c2ccc3[nH]c4c(c3c2)CCCC4)cc(OC)c1OC | nt | nt | -15% | -1% | 20µM*[quencher]
CCCCCCNC(=O)N[C@H](C(=O)NCCC[C@H]1CN2C(=NC[C@H]2C)N1CCC(c1ccccc1)c1ccccc1)C(C)O (some centres undefined) | -5% | 10µM* | 4% | nt | 1%
CC(C)CCCCCCc1ccc(OCCOCCO)cc1 | nt | nt | 6%[201 µM] | nt | 2%[201 µM]
CCN(Cc1cccc(S(=O)(=O)O)c1)c1ccc(C(=C2C=CC(=[N+](CC)Cc3cccc(S(=O)(=O)[O-])c3)C=C2)c2ccccc2)cc1 | nt | nt | ? | nt | 89µM*[quencher]
CC(O)c1n(C)c(Cl)c[n+]1C (centres undefined) | 4% | 13µM* | 3% | 1% | 0%
Oc1ccc(NCc2ccccc2OCc2ccccc2F)cc1 | ? | -14% | 35µM*! | ? | 9%[11.2 µM]
Cc1ccsc1C1NC(=O)c2c(sc3c2CCN(C)C3)N1 (centres undefined) | -7% | 67% | -11% | 14% | 17%
CCCCc1nn2c(=O)cc(COC(=O)CNC(=O)c3ccccc3C)nc2s1 | nt | nt | 0% | 0% | -45%
CC(C)OCCCN(Cc1ccco1)C(=O)c1cc2c(s1)-c1ccccc1OC2 | nt | nt | 4% | -1% | 0%
O=c1oc2c(O)c(O)cc3c(=O)oc4c(O)c(O)cc1c4c23 | nt | 28µM*! | -2% | 5% | ?
CC(C)C1CCC(C(=O)NC(Cc2ccccc2)C(=O)O)CC1 (centres undefined) | nt | 20µM* | 1% | nt | -1%
O=C(OCC1OC(OC(=O)c2cc(O)c(O)c(OC(=O)c3cc(O)c(O)c(O)c3)c2)[C@@H](OC(=O)c2cc(O)c(O)c(OC(=O)c3cc(O)c(O)c(O)c3)c2)C(OC(=O)c2cc(O)c(O)c(OC(=O)c3cc(O)c(O)c(O)c3)c2)C1OC(=O)c1cc(O)c(O)c(OC(=O)c2cc(O)c(O)c(O)c2)c1)c1cc(O)c(O)c(OC(=O)c2cc(O)c(O)c(O)c2)c1 (some centres undefined) | nt | -14% | ? | nt | 16µM*[quencher]
NC(N)=NC[C@@H]1COC2(CCCCC2)O1 | 8%[21.7 µM] | 6%[21.6 µM] | -4%[53 µM] | nt | -1%[53 µM]
COc1ccc(S(=O)(=O)NCCSc2nnnn2-c2ccccc2)cc1OC | nt | nt | -8% | 2% | 8.9µM*[quencher]
COc1ccccc1NC(=O)C(C)OC(=O)CCNS(=O)(=O)c1ccc(C)c(C)c1 (centres undefined) | nt | nt | nt | 4% | nt
CCSC(=O)N(CC(C)C)CC(C)C | nt | nt | 3%[201 µM] | nt | -5%[201 µM]
SMILES | CBFb-RUNX1 inh | GoLoco inh red | TRb-SRC2 inh | ERG-DNA inh | TexasRed fluor
COc1ccc(CC(C)NS(=O)(=O)c2ccc3c(c2)CCN3S(C)(=O)=O)cc1OC (centres undefined) | nt | nt | -5% | 2% | 7.1µM*[quencher]
CCCCCSc1nc2sc3c(c2c(=O)n1-c1ccccc1)CCN(C(C)=O)C3 | nt | nt | -28%[53 µM] | 6% | 0.018µM*[quencher]
CC(C(=O)Nc1ccc(OCc2ccccc2)cc1)N1CCCC1 (centres undefined) | 5% | -2% | 0% | 8% | -1%
CCc1ccc(N(CC)C(=O)Cn2cnc3sc(C)c(S(=O)(=O)N4CCN(c5ncccn5)CC4)c3c2=O)cc1 | nt | nt | 3% | -6% | 1%
COC(=O)c1c(O)cc(C(C)(C)C)n(-c2ccc(F)cc2)c1=O | 7% | -7% | 2% | -8% | 2%
O=C1c2ccccc2-c2onc3ccc(N4CCCC4)c1c23 | nt | -200% | 40µM* | 18µM* | 45µM*[fluorescent]
Cc1cn([C@H]2C[C@H](O)[C@@H](CCC(=O)NCc3ccco3)O2)c(=O)[nH]c1=O | nt | nt | nt | 16% | nt
